PubChem BioAssay AID651704 (Broad Institute, 2012)
Hit rate of the full screen: of about 350,000 compounds, about 1,600 (0.46%) were called active. The sample as a whole holds a higher share of actives than the screen did. Unmarked numbers belong to inactive results.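 The calls were made as follows: active = every replicate reaching a set inhibition limit, whatever the replicate mean (cut at about 25% in these data); inconclusive = mean inhibition reaches that limit but some replicates miss it; inactive = the rest.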

target: Protein AF-9 (Homo sapiens) (UniProt P42568); experiment: inhibitors of AF4 peptide binding to AF9, primary screen, biochemical, AlphaScreen, biotin-AF4 peptide, FLAG-AF9, single point (AID 651704); settings: at 10 µM, hits give high values;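 also: 0% = plate neutral control median and 100% = total signal loss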
Sequence (P42568 whole entry, looked up): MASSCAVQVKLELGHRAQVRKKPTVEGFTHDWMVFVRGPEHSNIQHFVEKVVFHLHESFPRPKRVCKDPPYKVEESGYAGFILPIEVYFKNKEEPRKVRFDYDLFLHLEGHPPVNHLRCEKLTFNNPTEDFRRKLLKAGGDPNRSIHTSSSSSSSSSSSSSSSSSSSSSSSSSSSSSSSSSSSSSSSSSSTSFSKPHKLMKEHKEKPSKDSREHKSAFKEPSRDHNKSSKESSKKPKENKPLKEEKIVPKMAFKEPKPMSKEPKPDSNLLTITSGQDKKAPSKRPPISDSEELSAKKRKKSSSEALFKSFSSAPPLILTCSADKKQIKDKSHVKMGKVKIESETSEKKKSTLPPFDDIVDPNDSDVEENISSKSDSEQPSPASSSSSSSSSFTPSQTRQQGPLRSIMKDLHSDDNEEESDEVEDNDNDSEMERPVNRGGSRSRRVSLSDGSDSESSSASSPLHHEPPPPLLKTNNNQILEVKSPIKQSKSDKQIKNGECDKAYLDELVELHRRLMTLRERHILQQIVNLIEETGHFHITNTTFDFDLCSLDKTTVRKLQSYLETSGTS

Row | Structure (SMILES) | inhibition
1 | CCN(CC(=O)Nc1ccc(NC(C)=O)cc1)C(=O)C1CC(=O)N(Cc2ccc(C)cc2)C1 (stereo not drawn) | 9.28%
2 | Cc1ccc(Nc2cc(C)nc3c(C)ccc([N+](=O)[O-])c23)cc1 | 33.4% (active)
3 | CC(O)c1ccc(OCCN(C)c2ccccn2)cc1 (stereo not drawn) | -3.42%
4 | Nc1ccc(N=Nc2ccccc2Cl)c(N)n1 | 31.4% (active)
5 | COC(=O)c1cc(S(=O)(=O)NCC2CCN(Cc3ccc(Cl)cc3)CC2)cn1C | 5.58%
6 | CC(C)CC#Cc1ccc([C@@H]2[C@@H](CO)N3C(=O)CN(C(=O)Nc4ccc(F)cc4)C[C@H]23)cc1 | 5.86%
7 | C[C@@H]1CCCCO[C@H](CN(C)S(=O)(=O)c2cn(C)cn2)[C@@H](C)CN([C@@H](C)CO)C(=O)c2cc(NC(=O)CCC(F)(F)F)ccc2O1 | -0.444%
8 | O=C(CC1CC1)N[C@@H]1C[C@@H]2O[C@H](CO)CC[C@@H]2O[C@@H]1CCc1ccc(C#Cc2ccccc2)cc1 | -5.03%
9 | O=S(=O)(NC1CCCCC1N1CCN(c2ccccc2F)CC1)c1ccccc1 (stereo not drawn) | 5.55%
10 | O=C(N/N=C/c1sc(N2CCCCC2)nc1-c1cccs1)c1cccnc1 | 26.1% (active)
11 | CN1CCC(CN)(N2CCN(c3ccccc3)CC2)CC1 | 33.8% (active)
12 | COc1ccccc1NC(=O)Nc1nnc(Cc2ccc(F)cc2)s1 | 3.41%
13 | O=C(CC1CC1)Nc1ccc2c(c1)[C@@H]1C[C@@H](CC(=O)NC3CCCCC3)O[C@H](CO)[C@@H]1O2 | 0.025%
14 | CC(C)CC#Cc1ccc2c(c1)O[C@@H](CN(C)C(=O)Nc1ccccc1F)[C@@H](C)CN([C@@H](C)CO)S2(=O)=O | 1.25%
15 | COCC#Cc1ccc([C@@H]2[C@@H](CO)N3C(=O)CN(C(=O)C4CCOCC4)C[C@@H]23)cc1 | -0.906%
16 | NC(=O)CSc1nnc(NC(=O)c2ccc3ccccc3c2)s1 | -1.88%
17 | Cc1ccccc1C(=O)Nc1ccccc1NC(=O)c1ccccc1C | 0.679%
18 | O=C(Nc1c[nH]c(=O)[nH]c1=O)OCc1ccccc1 | 2.62%
19 | C[C@@H]1CN([C@@H](C)CO)C(=O)CCCn2nncc2CO[C@H]1CN(C)C(=O)CCCN(C)C | -5.71%
20 | COc1ccc2c3c(n(C)c2c1)[C@@H](CO)N(Cc1ccccc1F)CC31CCN(C(=O)C2CCOCC2)CC1 | 1.15%
21 | COc1ccccc1NC(=O)N1CC(=O)N2[C@H](CO)[C@@H](c3ccc(C#Cc4ccc(F)cc4)cc3)[C@H]2C1 | 2.6%
22 | COc1ccc2c3c(n(C)c2c1)[C@H](CO)N(Cc1cccnc1)CC31CCN(Cc2cccnc2)CC1 | 13.7%
23 | Cc1ccccc1S(=O)(=O)N1CC[C@H]2[C@H](CO)Nc3ccc(-c4cccc(F)c4)cc3[C@H]21 | -2.53%
24 | COc1ccc(/C=C/C(=O)OCC(=O)NCc2cccs2)cc1OC | 2.43%

Row | Structure (SMILES) | inhibition
25 | O=C(c1cccc(F)c1)N1CC[C@@H]2[C@H](CO)Nc3ccc(C#Cc4ccccc4)cc3[C@@H]21 | -0.355%
26 | COc1ccc(C#Cc2ccc([C@H]3[C@H]4CN(C(=O)c5ccncc5)CC(=O)N4[C@H]3CO)cc2)cc1 | -4.11%
27 | O=C(C[C@@H]1C=C[C@H](NC(=O)Nc2ccccc2F)[C@@H](CO)O1)NCc1ccccc1 | -2.34%
28 | CO[C@@H]1CN(C)C(=O)c2ccc(NC(=O)C3CC3)cc2OC[C@H](C)N(C(=O)c2ccccc2)C[C@@H]1C | -0.663%
29 | CN(C)C(=O)c1cccc(-c2cnc3c(NC=O)cc(-c4ccc(F)cc4)cn23)c1 | 3.38%
30 | COc1ccc2c3c([nH]c2c1)[C@@H](CO)N(Cc1cccc(F)c1)CC31CN(CC2CC2)C1 | 23.8%
31 | COc1ccc(NC(=S)NCC2CCN(c3ccc(OC)cc3)C2)cc1 (stereo not drawn) | 28.9% (active)
32 | CCNC(=O)C[C@H]1CC[C@@H](NC(=O)C2CCOCC2)[C@@H](CO)O1 | 1.25%
33 | CC(=O)c1c(N2CCN(c3ccc(F)cc3)CC2)nc(=S)n(-c2ccccc2)c1C | 26.4% (active)
34 | COc1ccc(NC(=O)Nc2ccc3c(c2)[C@H]2C[C@H](CC(=O)NC4CCCC4)O[C@@H](CO)[C@H]2O3)cc1 | 0.232%
35 | C#CCOCCOCCOCCNc1nc(N2CCN(C(=O)[C@H](CCCN=C(N)N)n3cc(C(N)[C@@H](C)CC)nn3)CC2)nc(N2CCN(C(=O)[C@H](CO)n3cc([C@@H](N)C(C)C)nn3)CC2)n1 (stereo partly drawn) | 29.3% (active)
36 | COC(=O)c1c(C)oc(C)c1S(=O)(=O)Nc1ccc(C(C)C)cc1 | 0.192%
37 | C=Cn1cc[n+](CC(=O)c2ccc(OC)c(OC)c2)c1 | 28.8% (active)
38 | COc1ccc2c3c(n(C)c2c1)[C@@H](CO)N(Cc1ccncc1)CC31CN(C(=O)C2CCCCC2)C1 | -2.52%
39 | Cc1ccc(S(=O)(=O)Nc2ccc3c(c2)C(=O)N([C@H](C)CO)C[C@@H](C)[C@@H](CN(C)C(=O)CCC(F)(F)F)OCCCC[C@@H](C)O3)cc1 | -0.265%
40 | COCC(=O)Nc1ccc2c(c1)OC[C@@H](C)N(Cc1cocn1)C[C@@H](C)[C@@H](OC)CN(C)C2=O | -2.07%
41 | C[C@@H]1CCCCO[C@H](CN(C)C(=O)Nc2ccc3c(c2)OCO3)[C@@H](C)CN([C@@H](C)CO)C(=O)c2cc(NC(=O)CCC(F)(F)F)ccc2O1 | 7.93%
42 | CC(C)CC#Cc1cnc2c(c1)C(=O)N([C@@H](C)CO)C[C@@H](C)[C@@H](CN(C)C(=O)c1cccnc1)O2 | -2.62%
43 | Cc1cccc(S(=O)(=O)N2CCCCN3[C@@H](CO)[C@H](c4ccc(-c5cccnc5)cc4)[C@@H]3C2)c1 | -0.659%
44 | Cc1noc(C)c1S(=O)(=O)N(C)C[C@@H]1OCCCC[C@H](C)Oc2ccc(NC(=O)NC(C)C)cc2C(=O)N([C@H](C)CO)C[C@@H]1C | 1.67%
45 | O=C(Nc1ccccc1)C1CCN(C(=O)c2ccc(Br)cc2)CC1 | -2.26%
46 | CO[C@@H]1CN(C)C(=O)c2ccc(NC(C)=O)cc2OC[C@@H](C)N(Cc2ccc(-c3ccccn3)cc2)C[C@H]1C | 2.32%
47 | CO[C@H]1CN(C)C(=O)c2cc(NS(=O)(=O)CC(F)(F)F)ccc2OC[C@H](C)N(C(=O)c2ccc3c(c2)OCO3)C[C@H]1C | -1.49%
48 | CN(Cc1ccccc1F)c1cc2c(c3c1ccn3C)C1CCC2O1 (stereo not drawn) | 28.6% (active)
